Results filed as inconclusive are left out. Calls of active or inactive are those of the source. The calls were made as follows, unless noted: active = hit-call score of the fitted dose curve at least 0.9, where 1 is the maximum; inactive = score below 0.9.
Legend:
[1] = molecular target: Estrogen-related receptor gamma (Homo sapiens) (UniProt P62508); assay: ATG_ERRg_TRANS: Attagene TRANS-FACTORIAL HepG2 Assay for human Estrogen-Related Receptor gamma (ERRg) (AID 2282977; active = hit-call score of the fitted dose curve at least 0.9, where 1 is the maximum;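 also: hits increase reporter signal over DMSO so potencies reflect activators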); conditions: HepG2 Attagene TRANS reporter, ERRg transactivation
Estrogen-related receptor gamma (Homo sapiens), sequence (P62508 whole entry, looked up, the tested form may be a part): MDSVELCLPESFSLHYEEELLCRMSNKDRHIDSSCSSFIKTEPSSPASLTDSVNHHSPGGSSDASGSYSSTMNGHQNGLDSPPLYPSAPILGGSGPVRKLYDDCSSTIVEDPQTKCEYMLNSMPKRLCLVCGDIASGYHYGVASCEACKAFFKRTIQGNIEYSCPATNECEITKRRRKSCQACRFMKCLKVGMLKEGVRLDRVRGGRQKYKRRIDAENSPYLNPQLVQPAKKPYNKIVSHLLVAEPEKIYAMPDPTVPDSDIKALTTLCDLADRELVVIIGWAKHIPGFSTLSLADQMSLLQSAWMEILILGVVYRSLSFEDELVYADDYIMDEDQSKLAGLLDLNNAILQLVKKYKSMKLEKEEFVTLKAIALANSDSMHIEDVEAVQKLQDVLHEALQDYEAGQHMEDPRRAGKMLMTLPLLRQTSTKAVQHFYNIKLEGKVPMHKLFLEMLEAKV
In short: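 HepG2 cells transiently transfected with multiplexed GAL4-UAS reporter units and chimeric NR-Gal4 constructs were exposed to test chemicals for 24 h. Reporter mRNA was measured by RT-PCR, 6-FAM primer extension, HpaI digestion and capillary electrophoresis; gain-of-signal versus DMSO.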

[2] = molecular target: Bile acid receptor (Homo sapiens) (UniProt Q96RI1); assay: ATG_FXR_TRANS: Attagene TRANS-FACTORIAL HepG2 Assay for Farnesoid X Receptor (FXR) (AID 2282979; active = hit-call score of the fitted dose curve at least 0.9, where 1 is the maximum;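 also: hits raise reporter mRNA above DMSO so AC50 marks FXR activation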); conditions: HepG2 Attagene TRANS FXR-GAL4 reporter transcription
Bile acid receptor (Homo sapiens), sequence (Q96RI1 whole entry, looked up, the tested form may be a part): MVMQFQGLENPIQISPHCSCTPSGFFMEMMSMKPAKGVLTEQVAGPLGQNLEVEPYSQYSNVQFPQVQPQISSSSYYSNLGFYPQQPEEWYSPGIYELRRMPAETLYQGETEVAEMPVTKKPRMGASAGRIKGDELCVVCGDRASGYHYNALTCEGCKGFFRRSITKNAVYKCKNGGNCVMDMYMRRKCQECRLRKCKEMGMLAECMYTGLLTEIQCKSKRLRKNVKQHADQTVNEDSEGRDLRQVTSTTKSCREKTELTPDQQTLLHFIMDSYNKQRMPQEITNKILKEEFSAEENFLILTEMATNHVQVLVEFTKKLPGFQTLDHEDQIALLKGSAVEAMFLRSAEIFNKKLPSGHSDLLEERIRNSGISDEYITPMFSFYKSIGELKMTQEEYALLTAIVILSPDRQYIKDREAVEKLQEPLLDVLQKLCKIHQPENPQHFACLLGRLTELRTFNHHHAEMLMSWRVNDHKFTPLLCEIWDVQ
In short: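 HepG2 cells transiently transfected with reporter constructs in which a chimeric FXR-GAL4 protein drives a GAL4-UAS reporter; 24 h compound exposure. Reporter mRNA measured by RT-PCR, FAM labelling, HpaI digestion and capillary electrophoresis; gain-of-signal versus DMSO.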

[3] = molecular target: Nuclear receptor subfamily 4 group A member 2 (Homo sapiens) (UniProt P43354); assay: ATG_NURR1_TRANS: Attagene TRANS-FACTORIAL HepG2 Assay for human Nuclear Receptor Related Protein 1 (NURR1) (AID 2282985; active = hit-call score of the fitted dose curve at least 0.9, where 1 is the maximum); conditions: HepG2 Attagene TRANS reporter, mRNA readout
Nuclear receptor subfamily 4 group A member 2 (Homo sapiens), sequence (P43354 whole entry, looked up, the tested form may be a part): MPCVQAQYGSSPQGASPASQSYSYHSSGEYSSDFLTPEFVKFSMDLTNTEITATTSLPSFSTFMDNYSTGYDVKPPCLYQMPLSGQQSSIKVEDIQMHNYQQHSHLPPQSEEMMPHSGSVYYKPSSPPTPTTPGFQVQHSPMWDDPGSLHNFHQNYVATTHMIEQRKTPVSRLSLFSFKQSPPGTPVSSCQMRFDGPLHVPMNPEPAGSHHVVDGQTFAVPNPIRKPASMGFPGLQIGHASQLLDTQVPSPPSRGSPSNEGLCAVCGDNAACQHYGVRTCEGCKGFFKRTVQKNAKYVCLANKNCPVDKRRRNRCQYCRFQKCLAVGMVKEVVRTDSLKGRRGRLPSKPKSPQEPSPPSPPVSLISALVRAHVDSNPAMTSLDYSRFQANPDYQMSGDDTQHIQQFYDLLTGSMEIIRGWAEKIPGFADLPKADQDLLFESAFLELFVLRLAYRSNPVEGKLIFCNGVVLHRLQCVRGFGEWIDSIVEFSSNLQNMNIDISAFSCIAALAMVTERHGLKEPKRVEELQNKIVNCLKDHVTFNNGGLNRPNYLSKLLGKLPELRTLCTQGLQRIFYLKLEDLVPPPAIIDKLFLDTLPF
In short: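 HepG2 cells transiently transfected with GAL4-UAS reporter units and chimeric NR-Gal4 constructs; chemical exposure 24 h. Reporter mRNA quantified by RT-PCR, fluorescent labelling and capillary electrophoresis; gain of signal fitted relative to DMSO baseline.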

[4] = molecular target: Transcriptional activator Myb (Homo sapiens) (UniProt P10242); assay: ATG_Myb_CIS: Attagene CIS-FACTORIAL HepG2 Assay for human Myeloblastosis (Myb) Proto-Oncogene Transcription Factor (AID 2282986); conditions: HepG2 Attagene CIS-FACTORIAL Myb reporter transcription; actives raise or lower the signal
In short: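 Using HepG2 liver cells bearing transiently transfected cis-promoter reporter constructs, the assay measures induction or loss of reporter mRNA after 24 hours of dosing. Detection used fluorescently labeled RT-PCR products separated by capillary electrophoresis.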

[5] = molecular target: Nuclear respiratory factor 1 (Homo sapiens) (UniProt Q16656); assay: ATG_NRF1_CIS: Attagene CIS-FACTORIAL HepG2 Assay for human Nuclear Respiratory Factor 1 (NRF1) Orphan Gene (AID 2282987); conditions: HepG2 NRF1 cis-element reporter, Attagene multiplex; actives raise or lower the signal
Nuclear respiratory factor 1 (Homo sapiens), sequence (Q16656 whole entry, looked up): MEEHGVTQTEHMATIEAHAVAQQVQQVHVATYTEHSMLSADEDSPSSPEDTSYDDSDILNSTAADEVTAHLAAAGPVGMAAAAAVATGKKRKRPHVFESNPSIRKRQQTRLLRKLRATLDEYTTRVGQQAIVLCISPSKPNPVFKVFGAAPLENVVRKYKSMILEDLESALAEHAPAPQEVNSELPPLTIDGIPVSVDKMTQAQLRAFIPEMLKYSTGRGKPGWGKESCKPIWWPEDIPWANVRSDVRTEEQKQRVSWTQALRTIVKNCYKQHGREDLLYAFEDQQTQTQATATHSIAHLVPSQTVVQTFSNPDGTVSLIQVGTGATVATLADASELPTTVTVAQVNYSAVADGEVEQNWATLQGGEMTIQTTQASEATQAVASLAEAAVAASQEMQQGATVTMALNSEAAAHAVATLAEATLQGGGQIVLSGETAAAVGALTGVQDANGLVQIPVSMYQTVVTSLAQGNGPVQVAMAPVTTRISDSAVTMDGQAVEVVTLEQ
In short: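 Reporter mRNA induction or loss in HepG2 cells after 24 h dosing; cis-regulated reporter constructs report endogenous transcription-factor activity. Quantified by RT-PCR/capillary electrophoresis fluorescence, DMSO-referenced.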

[6] = ATG_NFI_CIS: Attagene CIS-FACTORIAL HepG2 Assay for human Nuclear Factor I (NFI) (AID 2282989); conditions: HepG2 cis-regulatory reporter, NFI response element transcription; actives raise or lower the signal
In short: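 Reporter transcripts were measured by RT-PCR with fluorescent primer extension and capillary electrophoresis 24 h post-treatment. HepG2 cells carried transiently transfected cis-regulated reporter constructs reporting endogenous factor activity; gain or loss fitted against DMSO baseline.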

[7] = molecular target: Myc proto-oncogene protein (Homo sapiens) (UniProt P01106); assay: ATG_Myc_CIS: Attagene CIS-FACTORIAL HepG2 Assay for human Myelocytomatosis (Myc) Proto-Oncogene Transcription Factor (AID 2282990); conditions: HepG2, Attagene cis-reporter transcription factor activity; actives raise or lower the signal
Myc proto-oncogene protein (Homo sapiens), sequence (P01106 whole entry, looked up): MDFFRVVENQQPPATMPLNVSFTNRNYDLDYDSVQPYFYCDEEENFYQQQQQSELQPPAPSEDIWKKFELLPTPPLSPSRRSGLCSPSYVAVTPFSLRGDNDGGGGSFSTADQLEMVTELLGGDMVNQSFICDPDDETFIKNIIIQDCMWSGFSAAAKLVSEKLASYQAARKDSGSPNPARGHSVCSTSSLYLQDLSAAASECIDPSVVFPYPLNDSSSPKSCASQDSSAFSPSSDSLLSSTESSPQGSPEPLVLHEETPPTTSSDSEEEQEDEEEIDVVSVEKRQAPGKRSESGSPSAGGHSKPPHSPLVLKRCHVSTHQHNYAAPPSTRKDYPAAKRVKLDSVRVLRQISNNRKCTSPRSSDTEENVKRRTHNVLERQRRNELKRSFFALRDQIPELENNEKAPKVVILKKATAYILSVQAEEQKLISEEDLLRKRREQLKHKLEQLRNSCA
In short: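 Multiplexed cis-reporter transcription in HepG2 cells after 24 h chemical treatment. Reporter mRNA measured by RT-PCR and capillary electrophoresis fluorescence; activity fitted bidirectionally against DMSO control.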

[8] = ATG_NF_kB_CIS: Attagene CIS-FACTORIAL HepG2 Assay for human Nuclear Factor Kappa B (NF-kB) (AID 2282991); conditions: HepG2 Attagene cis-factorial NF-kB reporter mRNA; actives raise or lower the signal
In short: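 DMSO served as negative control and baseline for bidirectional curve fitting. Transiently transfected HepG2 cells were dosed for 24 h, then reporter transcripts were measured by RT-PCR with capillary electrophoresis detection.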

[9] = ATG_NRF2_ARE_CIS: Attagene CIS-FACTORIAL HepG2 Assay for human Nuclear Factor Erythroid 2 Related Factor 2 (NFR2) response to Antioxidant Response Elements (ARE) (AID 2282992); conditions: HepG2 Attagene ARE/NRF2 reporter, transcription factor activity; actives raise or lower the signal
In short: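 Multiplexed reporter mRNA profiling in HepG2 after a 24 h chemical exposure. Curves fitted in both directions relative to DMSO negative control.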

[10] = ATG_Oct_MLP_CIS: Attagene CIS-FACTORIAL HepG2 Assay for human Octamer-Binding Transcription Factor (Oct) (AID 2282993); conditions: HepG2 Attagene cis-factorial Oct reporter, mRNA; actives raise or lower the signal
In short: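 Readout is reporter transcript level from RT-PCR with fluorescent primer extension and capillary electrophoresis, fitted in both directions against DMSO. Transfected HepG2 reporter units report endogenous factor activity after 24 h dosing.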

[11] = molecular target: Cellular tumor antigen p53 (Homo sapiens) (UniProt P04637); assay: ATG_p53_CIS: Attagene CIS-FACTORIAL HepG2 Assay for human p53 Transcription Factor (AID 2282994); conditions: HepG2 p53 cis-element reporter, Attagene mRNA; actives raise or lower the signal
In short: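 Multiplexed reporter mRNA assay in human HepG2 liver cells; cis-regulated units report endogenous factor activity. Values come from bidirectional curve fitting against DMSO negative control after 24 h treatment.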

[12] = BSK_3C_TissueFactor: BioMAP Diversity Plus: 3C Assay for Tissue Factor Biomarker Activity (AID 2282997); conditions: BioMAP 3C HUVEC, tissue factor biomarker readout; actives raise or lower the signal
In short: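 Primary human umbilical vein endothelial cells in the 3C system were exposed to test chemical for 24 h, then Tissue Factor measured by ELISA. Activity was fitted bidirectionally against DMSO as negative control and baseline.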

[13] = BSK_3C_uPAR: BioMAP Diversity Plus: 3C Assay for Urokinase-type plasminogen activator receptor (uPAR) Biomarker Activity (AID 2282998); conditions: BioMAP 3C HUVEC, uPAR biomarker ELISA; actives raise or lower the signal
In short: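 Cell-surface uPAR on HUVEC (3C system) read by ELISA at 24 h post-treatment, with DMSO as baseline and fitting in both directions. Parallel cultures stained with SRB to flag overt cytotoxicity.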

[14] = BSK_3C_VCAM1: BioMAP Diversity Plus: 3C Assay for Vascular cell adhesion molecule 1 (VCAM1) Biomarker Activity (AID 2282999); conditions: BioMAP 3C HUVEC, VCAM1 ELISA, cytokine-stimulated; actives raise or lower the signal
In short: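 Human umbilical vein endothelial cells were dosed with compound for 24 h, after which cell-surface VCAM-1 was quantified by ELISA. Bidirectional curve fitting used DMSO as negative control and activity baseline.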

[15] = molecular target: Glucocorticoid receptor (Homo sapiens) (UniProt P04150); assay: ATG_GR_TRANS: Attagene TRANS-FACTORIAL HepG2 Assay for human Glucocorticoid Receptor (GR) (AID 2282978; active = hit-call score of the fitted dose curve at least 0.9, where 1 is the maximum;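 also: activators score as hits since higher reporter transcript over DMSO is fitted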); conditions: HepG2 Attagene TRANS GR reporter, mRNA transcription
Glucocorticoid receptor (Homo sapiens), sequence (P04150 whole entry, looked up, the tested form may be a part): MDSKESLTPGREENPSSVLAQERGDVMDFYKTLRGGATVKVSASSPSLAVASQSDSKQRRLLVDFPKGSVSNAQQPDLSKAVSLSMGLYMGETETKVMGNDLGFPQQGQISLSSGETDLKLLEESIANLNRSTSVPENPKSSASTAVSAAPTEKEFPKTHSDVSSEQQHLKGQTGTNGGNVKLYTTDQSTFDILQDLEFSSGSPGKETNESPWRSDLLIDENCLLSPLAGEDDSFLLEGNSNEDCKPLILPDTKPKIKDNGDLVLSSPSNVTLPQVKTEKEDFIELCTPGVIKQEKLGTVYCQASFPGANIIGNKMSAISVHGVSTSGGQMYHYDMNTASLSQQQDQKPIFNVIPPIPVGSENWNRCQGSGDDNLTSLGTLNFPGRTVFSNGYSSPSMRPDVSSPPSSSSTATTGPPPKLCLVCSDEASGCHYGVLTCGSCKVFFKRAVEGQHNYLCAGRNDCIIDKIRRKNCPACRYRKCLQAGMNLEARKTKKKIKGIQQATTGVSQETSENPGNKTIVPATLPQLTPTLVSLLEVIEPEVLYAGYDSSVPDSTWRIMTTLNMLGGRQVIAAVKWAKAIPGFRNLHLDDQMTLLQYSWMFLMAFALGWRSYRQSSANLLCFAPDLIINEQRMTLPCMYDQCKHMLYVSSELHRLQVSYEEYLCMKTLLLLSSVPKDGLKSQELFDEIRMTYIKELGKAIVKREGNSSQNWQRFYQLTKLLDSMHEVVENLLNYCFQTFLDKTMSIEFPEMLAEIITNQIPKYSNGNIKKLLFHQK
In short: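 Transiently transfected HepG2 cells express chimeric NR-GAL4 proteins acting on GAL4-UAS reporter units. Compounds are applied for 24 h. mRNA induction over DMSO is measured by capillary electrophoresis.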

[16] = molecular target: Oxysterols receptor LXR-beta (Homo sapiens) (UniProt P55055); assay: ATG_LXRb_TRANS: Attagene TRANS-FACTORIAL HepG2 Assay for human Liver X Receptor beta (LXRb) (AID 2282981; active = hit-call score of the fitted dose curve at least 0.9, where 1 is the maximum); conditions: HepG2 Attagene TRANS GAL4-LXRb reporter, mRNA
Oxysterols receptor LXR-beta (Homo sapiens), sequence (P55055 whole entry, looked up, the tested form may be a part): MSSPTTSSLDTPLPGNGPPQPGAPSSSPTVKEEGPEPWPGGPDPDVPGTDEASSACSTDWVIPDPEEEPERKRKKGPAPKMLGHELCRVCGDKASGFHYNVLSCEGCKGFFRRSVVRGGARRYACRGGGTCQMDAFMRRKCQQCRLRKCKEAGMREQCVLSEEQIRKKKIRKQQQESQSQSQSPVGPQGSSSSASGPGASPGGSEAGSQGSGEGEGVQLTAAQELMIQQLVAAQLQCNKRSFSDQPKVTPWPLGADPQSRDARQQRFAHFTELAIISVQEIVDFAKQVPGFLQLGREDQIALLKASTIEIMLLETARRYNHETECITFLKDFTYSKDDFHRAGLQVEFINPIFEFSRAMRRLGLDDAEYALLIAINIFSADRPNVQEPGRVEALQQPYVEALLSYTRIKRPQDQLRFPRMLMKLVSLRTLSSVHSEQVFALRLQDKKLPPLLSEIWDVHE
In short: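 HepG2 cells transiently transfected with multiple reporter transcription units carrying chimeric NR-Gal4 proteins acting on GAL4-UAS reporters; compound exposure 24 h. Reporter mRNA quantified by RT-PCR, 6-FAM labelling, HpaI digestion and capillary electrophoresis; gain of signal versus DMSO.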

[17] = molecular target: Hepatocyte nuclear factor 4-alpha (Homo sapiens) (UniProt P41235); assay: ATG_HNF4a_TRANS: Attagene TRANS-FACTORIAL HepG2 Assay for human Hepatocyte Nuclear Factor 4 alpha (HNF4a) (AID 2282982; active = hit-call score of the fitted dose curve at least 0.9, where 1 is the maximum); conditions: HepG2 HNF4a transactivation reporter, mRNA readout
Hepatocyte nuclear factor 4-alpha (Homo sapiens), sequence (P41235 whole entry, looked up, the tested form may be a part): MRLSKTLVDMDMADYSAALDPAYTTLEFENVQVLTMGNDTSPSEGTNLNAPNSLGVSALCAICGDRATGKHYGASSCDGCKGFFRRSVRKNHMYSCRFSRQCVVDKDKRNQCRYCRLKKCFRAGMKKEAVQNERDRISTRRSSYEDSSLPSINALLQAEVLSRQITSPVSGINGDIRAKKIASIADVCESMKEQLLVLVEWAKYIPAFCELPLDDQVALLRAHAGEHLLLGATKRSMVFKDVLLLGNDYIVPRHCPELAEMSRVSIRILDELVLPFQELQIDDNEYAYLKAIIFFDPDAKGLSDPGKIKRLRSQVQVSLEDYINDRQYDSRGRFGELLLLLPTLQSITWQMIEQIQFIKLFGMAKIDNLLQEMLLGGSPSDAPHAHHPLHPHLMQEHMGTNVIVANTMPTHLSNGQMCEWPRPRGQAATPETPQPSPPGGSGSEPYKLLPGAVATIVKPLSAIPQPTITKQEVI
In short: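 HepG2 cells transiently transfected with multiplexed GAL4-UAS reporter units responsive to chimeric NR-GAL4 proteins; compound exposure 24 h. Reporter mRNA quantified by RT-PCR, 6-FAM labelling, HpaI digestion and capillary electrophoresis; gain of signal versus DMSO baseline.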

[18] = ATG_M_06_TRANS: Attagene TRANS-FACTORIAL HepG2 Assay for M06 Transcription Factor (Internal Marker) (AID 2282983; active = hit-call score of the fitted dose curve at least 0.9, where 1 is the maximum); conditions: HepG2 Attagene TRANS M06 internal marker reporter
In short: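 HepG2 cells transiently transfected with multiplexed GAL4-UAS reporter transcription units; after 24 h compound exposure, reporter mRNA measured by RT-PCR, FAM-labelled primer extension, HpaI digestion and capillary electrophoresis. Gain-of-signal fitted versus DMSO baseline; background control readout.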

[19] = molecular target: Oxysterols receptor LXR-alpha (Homo sapiens) (UniProt Q13133); assay: ATG_LXRa_TRANS: Attagene TRANS-FACTORIAL HepG2 Assay for human Liver X Receptor alpha (LXRa) (AID 2282980; active = hit-call score of the fitted dose curve at least 0.9, where 1 is the maximum); conditions: HepG2 Attagene TRANS reporter, LXRa transactivation
Oxysterols receptor LXR-alpha (Homo sapiens), sequence (Q13133 whole entry, looked up, the tested form may be a part): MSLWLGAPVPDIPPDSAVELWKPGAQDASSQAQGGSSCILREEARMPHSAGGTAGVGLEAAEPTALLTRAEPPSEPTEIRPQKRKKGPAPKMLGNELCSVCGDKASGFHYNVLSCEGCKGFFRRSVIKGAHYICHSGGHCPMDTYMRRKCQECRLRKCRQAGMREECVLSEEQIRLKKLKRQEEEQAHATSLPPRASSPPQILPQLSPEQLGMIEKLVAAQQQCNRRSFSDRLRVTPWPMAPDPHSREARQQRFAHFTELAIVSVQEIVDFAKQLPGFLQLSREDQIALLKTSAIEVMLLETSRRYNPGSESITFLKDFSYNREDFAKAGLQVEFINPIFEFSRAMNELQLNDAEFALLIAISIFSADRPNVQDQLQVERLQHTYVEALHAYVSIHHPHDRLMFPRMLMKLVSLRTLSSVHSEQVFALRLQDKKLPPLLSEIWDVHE
In short: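 HepG2 cells were transiently transfected with multiplexed reporter units driven by chimeric LXRa–GAL4 fusion proteins, then dosed for 24 h. Reporter mRNA was quantified by RT-PCR, fluorescent labelling and capillary electrophoresis; gain of signal fitted against DMSO baseline.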

[20] = ATG_M_32_TRANS: Attagene TRANS-FACTORIAL HepG2 Assay for M32 Transcription Factor (Internal Marker) (AID 2282984; active = hit-call score of the fitted dose curve at least 0.9, where 1 is the maximum); conditions: HepG2 Attagene TRANS M32 internal marker reporter
In short: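 HepG2 cells transiently transfected with multiple GAL4-UAS reporter transcription units, dosed for 24 hours; reporter mRNA quantified by RT-PCR, 6-FAM primer extension, HpaI digestion and capillary electrophoresis. Gain-of-signal fitted versus DMSO baseline; internal background-control marker.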

Measured: AC50

O=C(O)C(F)(F)C(F)(F)C(F)(F)C(F)(F)C(=O)O
inactive: [1] | [2] | [3] | [4] | [5] | [6] | [7] | [8] | [9] | [10] | [11] | [12] | [13] | [14]

CCCCCCCCCCCCC
inactive: [15] | [2] | [16] | [17] | [18] | [3] | [5] | [6] | [7] | [8] | [9] | [10] | [11]

CC(C)OC(=O)c1ccccc1
inactive: [1] | [17] | [18] | [4] | [5] | [6] | [7] | [8] | [9] | [11]

CC1(C)CCC[C@]2(C)[C@H]3CC(=O)O[C@]3(C)CC[C@@H]12
inactive: [15] | [2] | [19] | [16] | [20] | [4] | [5] | [6] | [7] | [8] | [10] | [11]
active: [9] 30.3 µM

O=C1CCCN1C1CCCCC1
inactive: [1] | [2] | [4] | [5] | [6] | [7] | [8] | [9] | [10]

O=C(Nc1ccccc1)c1cc(Cl)ccc1O
inactive: [15] | [2] | [19] | [16] | [17] | [20] | [4] | [5] | [7] | [8] | [11]
active: [6] 5.49 µM | [9] 2.35 µM | [10] 15.1 µM

O=C(OCc1ccccc1)c1ccc(O)cc1
inactive: [15] | [2] | [19] | [16] | [18] | [4] | [5] | [6] | [7] | [11]
active: [3] 158 µM | [9] 64.4 µM | [10] 125 µM

CC(=O)CCC=C(C)C
inactive: [1] | [19] | [18] | [4] | [5] | [6] | [7] | [8] | [9] | [10] | [11]

Nc1ccc(O)c([N+](=O)[O-])c1
inactive: [1] | [19] | [16] | [17] | [18] | [4] | [5] | [6] | [7] | [10]
active: [8] 37.2 µM | [9] 57.9 µM

CCCCCCCOC(=O)c1ccc(O)cc1
inactive: [15] | [2] | [16] | [17] | [18] | [20] | [3] | [4] | [5] | [6] | [7] | [8] | [11]
active: [9] 39.4 µM

c1ccc2sc(SSN3CCOCC3)nc2c1
active: [5] 100 µM | [6] 75 µM | [7] 76.3 µM | [9] 48.8 µM | [10] 100 µM | [12] 9.51 µM | [13] 4.34 µM | [14] 8.13 µM
inactive: [1] | [19] | [16] | [17] | [18] | [20] | [3] | [4] | [8]

— PubChem BioAssay (EPA / NIEHS)
